Data reported in PubChem BioAssay (Tox21).
“And” between values parts separate entries of the source, which are not always exact repeats. Equal values may be shown once. Inconclusive results are not listed. Some compounds were tested as several samples or in several runs, with calls that do not always agree. The source made the active and inactive calls. Unless noted, calls follow the shape of the full dose curve.

Experiments:
[1] = Nuclear factor erythroid 2-related factor 2/antioxidant responsive element (Nrf2/ARE) small molecule agonists: luciferase reporter gene qHTS assay in human keratinocytes (AID 1919969); also: nearly all actives have a fitted effect of over 35% in size; also: potency is read from the fitted curve at half-maximal effect
[2] = molecular target: KiSS-1 receptor (Homo sapiens) (UniProt Q969F8); test: Human kisspeptin (KISS1R) small molecule agonists, calcium flux assay in KISS1R-HEK293 cells (AID 1920064; active = well fitted activation curve with a large enough effect in the repeat runs)
Procedure, shortened: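 After overnight (18 h) culture at 37 C/5% CO2, human KISS1R-HEK293 cells received calcium dye for 1 h, then test compound; emission at 540 nm (excitation 480 nm) was tracked for 3 min.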

[3] = G protein-coupled receptor (GPCR) small molecule agonists, calcium flux assay: HEK293 wild type cell line counter screen (AID 1920065); also: potency is read from the fitted curve at half-maximal effect
Procedure, shortened: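 Following 18 h incubation at 37 C/5% CO2, plates got calcium dye for 1 h; compounds, ATP or DMSO were then pinned in and fluorescence followed kinetically (480/540 nm).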

[4] = p53 small molecule agonists, cell-based qHTS assay with human liver microsomes: qHTS cell viability counter screen (AID 1963579); also: nearly all actives have a fitted effect of over 45% in size; also: potency is read from the fitted curve at half-maximal effect
Procedure, shortened: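 Cells carrying the p53 response-element beta-lactamase reporter are treated for 16 h at 37 C with test compounds in the presence of human liver microsomes and NADPH (both 0.5 mg/mL final); ATP-based CellTiter-Glo luminescence then reports viability.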

[5] = p53 small molecule agonists, cell-based qHTS assay (AID 1963582; active = well fitted activation curve with a large enough effect in the signal ratio in the repeat runs, not every such curve was filed as active; the % refers to the signal ratio)
Procedure, shortened: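 Measured: fluorescence from cleaved LiveBLAzer substrate. System: p53RE-bla cells, 16 h compound treatment at 37 C, 2 h substrate step at room temperature.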

[6] = molecular target: 5-hydroxytryptamine receptor 2A (Homo sapiens) (UniProt P28223); test: 5-hydroxytryptamine receptor 2A (HTR2A) small molecule antagonists, cell-based qHTS assay (AID 1963586); also: nearly all actives have a fitted effect of over 45% in size; also: potency is read from the fitted curve at half-maximal effect
Procedure, shortened: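 CHO cells stably expressing human HTR2A were plated for 18 h at 37 C, then loaded with calcium dye for 1 h. Compounds were preincubated 5 min at room temperature before DOI (4 nM solution) was added. Kinetic fluorescence was read for 3 min.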

[7] = molecular target: 5-hydroxytryptamine receptor 2A (Homo sapiens) (UniProt P28223); test: 5-hydroxytryptamine receptor 2A (HTR2A) small molecule agonists, cell-based qHTS assay (AID 1963587); also: nearly all actives have a fitted effect of over 30% in size; also: potency is read from the fitted curve at half-maximal effect
Procedure, shortened: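 CHO cells stably expressing human HTR2A, plated 18 h, loaded with calcium dye 1 h at 37 C. Agonist mode: compounds added and intracellular calcium fluorescence recorded kinetically for 2 min at 1 sec intervals.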

[8] = molecular target: Muscarinic acetylcholine receptor M1 (Homo sapiens) (UniProt P11229); test: Cholinergic receptor muscarinic 1 (CHRM1) small molecule antagonists, cell-based qHTS assay (AID 1963588); also: nearly all actives have a fitted effect of over 40% in size
Procedure, shortened: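 Compounds were tested at 15 concentrations in three independent runs. Dye-loaded CHRM1-CHO cells were exposed 5 min at room temperature before stimulation by acetylcholine added at 50nM. Intracellular calcium was read kinetically on FDSS for 3 min.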

[9] = molecular target: Muscarinic acetylcholine receptor M1 (Homo sapiens) (UniProt P11229); test: Cholinergic receptor muscarinic 1 (CHRM1) small molecule agonists, cell-based qHTS assay (AID 1963589); also: nearly all actives have a fitted effect of over 35% in size; also: potency is read from the fitted curve at half-maximal effect
Procedure, shortened: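 Kinetic fluorescence (1 s intervals) of calcium-sensitive dye in human M1 CHO cells after compound addition; cells pre-incubated 18 h at 37 C/5% CO2 and dye-loaded 1 h.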

[10] = cAMP Responsive Elements (CRE) small molecule agonists, cell-based qHTS assay (AID 1963590)
Procedure, shortened: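 Test agents in DMSO were incubated 3 h at 37 C/5% CO2 with CRE-bla HEK 293T cells seeded 18 h earlier; LiveBLAzer B/G FRET substrate was added and read after 2 h at room temperature.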

[11] = p53 small molecule agonists, cell-based qHTS assay with human liver microsomes (AID 1963577); also: potency is read from the fitted curve at half-maximal effect
Procedure, shortened: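 Compounds act here after metabolic activation: human liver microsomes and NADPH, both at 0.5 mg/mL final, were co-added to p53RE-bla cells. Incubation ran 16 h at 37 C, followed by LiveBLAzer detection.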

[12] = p53 small molecule agonists, cell-based qHTS assay with rat liver microsomes (AID 1963578)
Procedure, shortened: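 Read-out is beta-lactamase reporter fluorescence (LiveBLAzer, 2 h, room temperature, dark) in p53RE-bla cells treated 16 h at 37 C with compound, rat liver microsomes and NADPH, both 0.5 mg/mL final.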

[13] = p53 small molecule agonists, cell-based qHTS assay with rat liver microsomes: qHTS cell viability counter screen (AID 1963580); also: nearly all actives have a fitted effect of over 45% in size; also: potency is read from the fitted curve at half-maximal effect
Procedure, shortened: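 After the beta-lactamase ratio was read, CellTiter-Glo was added to the same wells and luminescence measured at 30 min; cells had been treated 16 h at 37 C with compounds, rat liver microsomes and NADPH (0.5 mg/mL final each).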

[14] = p53 small molecule agonists, cell-based qHTS assay: qHTS cell viability counter screen (AID 1963581); also: nearly all actives have a fitted effect of over 45% in size; also: potency is read from the fitted curve at half-maximal effect
Procedure, shortened: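 qHTS counter screen: 16 h compound exposure at 37 C of p53RE-bla HCT-116 cells (4,000 per well, seeded 5 h prior), cell viability by ATP luminescence.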

[15] = molecular target: Beta-2 adrenergic receptor (Homo sapiens) (UniProt P07550); test: Adrenergic beta2 receptor (ADRB2) small molecule antagonists, cell-based qHTS assay (AID 1963592); also: nearly all actives have a fitted effect of over 50% in size; also: potency is read from the fitted curve at half-maximal effect
Procedure, shortened: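 Assay format: CHO-ADRB2 cells, 18-20hr seeding at 37C/5% CO2, then compound plus 1nM isoproterenol agonist mix for 0.5hr RT. Homogeneous time-resolved fluorescence cAMP detection after 1hr, expressed as 665/615 nm ratio.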

[16] = molecular target: Beta-2 adrenergic receptor (Homo sapiens) (UniProt P07550); test: Adrenergic beta2 receptor (ADRB2) small molecule agonists, cell-based qHTS assay (AID 1963593);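 also: CHO cells stably overexpressing human ADRB2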
Procedure, shortened: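 CHO cells stably over-expressing ADRB2 were plated overnight at 37C, then dosed with compounds plus a stimulation mix containing 100uM IBMX and 25uM Ro-20-1724 for 0.5hr at room temperature. cAMP was measured by HTRF competition, 1hr.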

[17] = molecular target: D(2) dopamine receptor (Homo sapiens) (UniProt P14416); test: Dopamine D2 receptor (DRD2) small molecule agonists, cell-based qHTS assay (AID 1963594); also: nearly all actives have a fitted effect of over 35% in size
Procedure, shortened: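 HEK293 cells stably expressing human DRD2, pre-treated with PDE inhibitor Ro20-1724 (0.1 mM final) and compound 10 min at room temperature, then stimulated with NKH477 (200nM […]) for 30 min. cAMP read by HTRF (665/620 nm).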

[18] = molecular target: D(2) dopamine receptor (Homo sapiens) (UniProt P14416); test: Dopamine D2 receptor (DRD2) small molecule antagonists, cell-based qHTS assay (AID 1963595; active = well fitted inhibition curve with a large enough effect in the signal ratio in the repeat runs, with a control signal flat; the % refers to the signal ratio; also: potency is read from the fitted curve at half-maximal effect)
Procedure, shortened: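 HTRF cAMP read-out at 665 and 620 nm emission (340 nm excitation). Antagonist mode: compounds were tested against 12 nM quinpirole in DRD2-HEK293 cells, with 200 nM NKH477 raising cAMP and 0.1 mM Ro20-1724 blocking its breakdown.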

[19] = molecular target: Gonadotropin-releasing hormone receptor (Homo sapiens) (UniProt P30968); test: Human gonadotropin-releasing hormone receptor (GnRHR) small molecule agonists, calcium flux assay in GnRHR-HEK293 cells (AID 1920063); also: nearly all actives have a fitted effect of over 35% in size; also: potency is read from the fitted curve at half-maximal effect
Procedure, shortened: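 Stable human GnRHR HEK293 line. 18 h plating, then calcium dye for 1 h at 37 C. Agonist-mode compound addition from DMSO stocks; fluorescence monitored 3 min.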

[20] = cAMP Responsive Elements (CRE) small molecule antagonists, cell-based qHTS assay (AID 1963591; active = well fitted inhibition curve with a large enough effect in the signal ratio in the repeat runs, not every such curve was filed as active; the % refers to the signal ratio)
Procedure, shortened: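 Reporter line CRE-bla HEK 293T in dialyzed-FBS DMEM; cells preincubated 18 h, treated 3 h with compound plus NKH477 (0.25 uM final); LiveBLAzer FRET, 2 h RT.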

Measured: Potency

Chain of Beta-2 adrenergic receptor (Homo sapiens) (P07550 whole entry, looked up): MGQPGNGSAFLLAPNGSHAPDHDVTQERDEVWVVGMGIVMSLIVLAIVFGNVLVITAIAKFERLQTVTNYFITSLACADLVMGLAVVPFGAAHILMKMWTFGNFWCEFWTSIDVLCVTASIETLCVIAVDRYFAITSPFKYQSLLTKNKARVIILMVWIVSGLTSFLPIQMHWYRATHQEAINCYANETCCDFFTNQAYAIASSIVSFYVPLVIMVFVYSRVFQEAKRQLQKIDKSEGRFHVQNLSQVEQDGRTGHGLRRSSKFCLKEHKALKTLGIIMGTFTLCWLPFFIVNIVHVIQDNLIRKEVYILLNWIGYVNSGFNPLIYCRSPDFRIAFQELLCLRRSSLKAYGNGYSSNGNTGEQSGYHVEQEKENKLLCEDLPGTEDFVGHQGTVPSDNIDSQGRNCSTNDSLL
Chain of 5-hydroxytryptamine receptor 2A (Homo sapiens) (P28223 whole entry, looked up): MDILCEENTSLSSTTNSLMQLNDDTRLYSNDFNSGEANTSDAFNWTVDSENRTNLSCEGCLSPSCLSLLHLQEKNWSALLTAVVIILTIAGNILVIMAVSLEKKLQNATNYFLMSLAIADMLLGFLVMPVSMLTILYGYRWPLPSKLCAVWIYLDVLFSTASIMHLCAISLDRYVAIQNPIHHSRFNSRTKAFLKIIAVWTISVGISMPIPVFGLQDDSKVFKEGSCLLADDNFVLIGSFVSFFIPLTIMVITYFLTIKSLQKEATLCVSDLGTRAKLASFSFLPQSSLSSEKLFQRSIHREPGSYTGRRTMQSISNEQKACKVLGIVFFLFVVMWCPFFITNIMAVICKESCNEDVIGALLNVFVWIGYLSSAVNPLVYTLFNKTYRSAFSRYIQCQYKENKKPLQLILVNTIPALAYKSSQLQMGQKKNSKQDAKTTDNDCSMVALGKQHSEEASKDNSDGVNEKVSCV
Chain of Gonadotropin-releasing hormone receptor (Homo sapiens) (P30968 whole entry, looked up): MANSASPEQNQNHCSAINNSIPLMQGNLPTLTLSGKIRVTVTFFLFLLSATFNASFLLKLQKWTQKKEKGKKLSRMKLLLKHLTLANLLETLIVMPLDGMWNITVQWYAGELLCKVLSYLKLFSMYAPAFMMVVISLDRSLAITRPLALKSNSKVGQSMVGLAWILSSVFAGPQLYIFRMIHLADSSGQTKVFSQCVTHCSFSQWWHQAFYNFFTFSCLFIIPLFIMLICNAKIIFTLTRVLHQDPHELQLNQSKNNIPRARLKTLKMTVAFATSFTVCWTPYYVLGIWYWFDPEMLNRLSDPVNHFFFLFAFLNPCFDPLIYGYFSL
Chain of D(2) dopamine receptor (Homo sapiens) (P14416 whole entry, looked up): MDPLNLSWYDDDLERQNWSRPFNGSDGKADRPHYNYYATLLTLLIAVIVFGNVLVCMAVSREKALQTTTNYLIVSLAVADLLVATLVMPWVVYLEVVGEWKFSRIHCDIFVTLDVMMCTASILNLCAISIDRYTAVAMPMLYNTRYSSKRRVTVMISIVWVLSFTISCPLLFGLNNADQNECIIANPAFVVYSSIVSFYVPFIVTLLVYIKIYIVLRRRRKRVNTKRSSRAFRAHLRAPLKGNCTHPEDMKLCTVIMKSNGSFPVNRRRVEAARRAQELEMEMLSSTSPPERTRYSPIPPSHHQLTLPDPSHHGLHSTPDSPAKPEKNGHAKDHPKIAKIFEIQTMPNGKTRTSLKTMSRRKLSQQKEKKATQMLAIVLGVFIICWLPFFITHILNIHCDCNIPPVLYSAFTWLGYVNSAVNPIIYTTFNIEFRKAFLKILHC
Chain of KiSS-1 receptor (Homo sapiens) (Q969F8 whole entry, looked up): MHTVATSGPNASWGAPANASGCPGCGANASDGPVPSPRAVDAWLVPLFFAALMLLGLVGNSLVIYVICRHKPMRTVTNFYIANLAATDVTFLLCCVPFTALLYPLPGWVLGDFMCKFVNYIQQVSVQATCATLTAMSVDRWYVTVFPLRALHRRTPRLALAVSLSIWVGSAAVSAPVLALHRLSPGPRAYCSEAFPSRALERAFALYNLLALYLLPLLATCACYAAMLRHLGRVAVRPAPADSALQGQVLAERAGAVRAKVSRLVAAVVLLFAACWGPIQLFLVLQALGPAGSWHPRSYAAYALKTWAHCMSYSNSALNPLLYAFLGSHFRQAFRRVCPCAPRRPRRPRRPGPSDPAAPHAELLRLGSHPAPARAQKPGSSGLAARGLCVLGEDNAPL
Chain of Muscarinic acetylcholine receptor M1 (Homo sapiens) (P11229 whole entry, looked up): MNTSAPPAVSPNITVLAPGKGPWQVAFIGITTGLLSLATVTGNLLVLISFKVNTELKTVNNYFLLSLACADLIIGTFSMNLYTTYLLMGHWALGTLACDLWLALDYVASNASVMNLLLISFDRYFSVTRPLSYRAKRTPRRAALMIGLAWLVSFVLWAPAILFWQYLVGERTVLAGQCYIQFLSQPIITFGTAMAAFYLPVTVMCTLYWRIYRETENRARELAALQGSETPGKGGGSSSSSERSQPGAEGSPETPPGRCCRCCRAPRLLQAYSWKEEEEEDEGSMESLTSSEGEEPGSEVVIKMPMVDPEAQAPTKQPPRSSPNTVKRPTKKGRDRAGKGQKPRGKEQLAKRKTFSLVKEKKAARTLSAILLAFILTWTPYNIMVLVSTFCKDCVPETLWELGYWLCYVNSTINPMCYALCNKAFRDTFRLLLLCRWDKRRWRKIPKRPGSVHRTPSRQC

COc1cc(OC)c(OC)cc1C=O
inactive: [1] | [2] | [3] | [4] | [5] | [6] | [7] | [8] | [9] | [10]

C[C@H]1O[C@@H](O[C@H]2[C@@H](O)C[C@H](O[C@H]3[C@@H](O)C[C@H](O[C@H]4CC[C@@]5(C)[C@H](CC[C@@H]6[C@@H]5CC[C@]5(C)[C@@H](C7=CC(=O)OC7)CC[C@]65O)C4)O[C@@H]3C)O[C@@H]2C)C[C@H](O)[C@@H]1O
active: [1] 61.5 nM and 119 nM | [13] 0.073 µM | [14] 81.9 nM and 79.3 nM
inactive: [2] | [3] | [11] | [12] | [15] | [16] | [17] | [18]
46.1 nM (active) and inactive: [4]

O=C(C(Cl)(Cl)Cl)C(Cl)(Cl)Cl
not listed: [2] | [3] | [5] | [7] | [11] | [12] | [16] | [17]
inactive: all other assays above

O=S(=O)(c1ccc(Cl)cc1)c1ccc(Cl)cc1
active: [6] 10.7 µM
inactive: [1] | [2] | [3] | [12] | [9] | [10] | [15] | [17]

COP(N)(=S)Oc1ccccc1C(=O)OC(C)C (configuration not stated)
active: [11] 18.2 µM
not listed: [2] | [12] | [13] | [14] | [20]
inactive: all other assays above

c1ccc(C2CC2)c(OCC2=NCCN2)c1
active: [18] 8.41 µM
not listed: [7] | [10] | [16] | [19] | [20]
inactive: all other assays above

C=CC(C)(CCC=C(C)C)OC(=O)c1ccccc1N (configuration not stated)
not listed: [1] | [6] | [9] | [10] | [16] | [18]
inactive: all other assays above

CCN[C@@H](C)Cc1ccccc1
not listed: [10] | [14] | [19]
inactive: all other assays above

O=C1C(I)=CC(=C(c2cc(I)c(O)c(I)c2)c2ccccc2C(=O)O)C=C1I
inactive: [1] | [2] | [3] | [13] | [6] | [7] | [8] | [15] | [18]

O=C1C=CC(=O)c2ccccc21
active: [1] 6.11 µM | [13] 20.4 µM | [7] 21.9 µM
not listed: [3] | [4] | [10] | [16] | [18] | [19] | [20]
inactive: all other assays above

CSc1nc(N=[N+]=[N-])nc(NC(C)C)n1
not listed: [2] | [6] | [11] | [16] | [19] | [20]
inactive: all other assays above

CCCCC(O)(Cn1cncn1)c1ccc(Cl)cc1Cl (configuration not stated)
inactive: [1] | [2] | [3] | [11] | [12] | [4] | [14] | [8] | [9] | [17]

COCC(C)N(C(=O)CCl)c1c(C)csc1C (configuration not stated)
active: [1] 68.6 µM
not listed: [8] | [9] | [10] | [19]
inactive: all other assays above

Nc1ccccc1C(=O)OC/C=C/c1ccccc1
not listed: [4] | [10] | [11] | [14] | [16] | [19] | [20]
inactive: all other assays above

O=C1NCN(c2ccccc2)C12CCN(CCCOc1ccc(F)cc1)CC2
active: [19] 9.52 µM | [3] 10.7 µM | [9] 4.77 µM | [15] 5.96 µM | [18] 0.106 µM
inactive: [1] | [12] | [13] | [10]

CC(C)(C)NCC(O)c1cc(Cl)c(N)c(C(F)(F)F)c1 (configuration not stated)
active: [18] 0.0084 µM
not listed: [8] | [10] | [14] | [15] | [16] | [19]
inactive: all other assays above

c1ccc2c(c1)cc1ccc3cccc4ccc2c1c34
inactive: [1] | [2] | [3] | [13] | [14] | [15] | [16] | [17] | [18]

COc1ccc2[nH]cc(CCN(C(C)C)C(C)C)c2c1
not listed: [6] | [7] | [14] | [19] | [20]
inactive: all other assays above

CCOc1cc(C(C)(C)C)ccc1C1COC(c2c(F)cccc2F)=N1 (configuration not stated)
inactive: [1] | [2] | [3] | [4] | [13] | [14] | [6] | [7] | [8] | [9] | [15]
